Experimental data from PubChem BioAssay (NCI).
This is part of a sample that, as a whole, favours compounds with a hit. Of some 83,000 tested, about 20% had one in any assay.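 Values shown are percent growth following 48 h exposure of cells in 96-well plates to a single concentration of compound; below 10 was considered active.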 A number with no mark means an inactive call. Active and inactive are the calls of the source.

These compounds were tested on HL-60(TB) leukemia (assay: NCI-60 one-dose screen, 48 h (100 = growth as untreated, 0 = no growth, -100 = all killed)). Settings: 10 µM unless noted.

Row | Structure (SMILES) | growth
1 | C=C1C(=O)O[C@H]2[C@H]1CC/C(COC(=O)c1cc3ccccc3o1)=C\CC[C@@]1(C)O[C@@H]21 | -2.94% (active)
2 | Cc1ccccc1NC(=O)Oc1ccc(Cl)cc1C(=O)c1ccccc1 | 103%
3 | Cc1cc(N2CCCC2)nc(NC2CCCC(Nc3ccnc4cc(Cl)ccc34)C2)n1 (centres undefined) | -68.5% (active)
4 | CCCOc1nc(SCCC)nc2c1cnn2-c1ccccc1 | 136%
5 | O=C(Nc1ccc(Cl)c(Cl)c1)O/N=C\c1c(Cl)ccc([N+](=O)[O-])c1Cl | -61.4% (active)
6 | CN1CCN(Cc2ccc(NC(=O)c3[nH]ncc3Nc3ccnc4ccsc34)cc2)CC1 | -17.8% (active)
7 | CCc1ccccc1-n1[nH]c(C)c(C=N)c1=O | 98.3%
8 | CN1CCN(c2ccc(-c3ccc4ncc(C#N)c(Nc5ccc(F)c(Cl)c5)c4c3)cc2)CC1 | 22.3%
9 | CCCCCCCCCCCCNC(=S)N/N=C/c1ccc(Cl)c(Cl)c1 | 116%
10 | CCCCCCC1(/C=N/NC(N)=O)NC(=O)NC1=O (centres undefined) | 96.7%
11 | COC(=O)[C@]12CC[C@@H](C)[C@H](C)[C@@H]1C1=CC[C@@H]3[C@@]4(C)C(C=O)=C[C@@](C)(COC(C)=O)C4=CC[C@@]3(C)[C@]1(C)CC2 | -53.1% (active)
12 | Oc1ccc(Cl)cc1C(c1cc(Cl)ccc1O)C(Cl)(Cl)Cl | 69%
13 | CCN(CC)c1ccc(N2C(=O)/C(=C/c3cccs3)SC2=S)cc1 | 92.6%
14 | Cc1ccc2nc3c(cc2c1)CSc1nnc(-c2ccc[nH]c2=S)n1N3 | 102%
